ELG1 repair inh: qHTS screen for small molecules that inhibit ELG1-dependent DNA repair in human embryonic kidney (HEK293T) cells expressing luciferase-tagged ELG1 | actives 2.3% (n = 330,000) | HEK293T ELG1-luciferase reporter, luminescence, 16 h; DNA damage induced by 5-fluorouridine | Potency, µM (top dose mostly 46.1 µM), hits mostly inhibitors | AID 504467, 2011; further: nearly all actives have a fitted effect of over 55% in size
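Overnight (16 hr) co-exposure of 2,000 cells/well to 5-fluorouridine and compound at 37 °C preceded detection. Luciferase was quantified via ONE-Glo luminescence; loss of signal denotes inhibition.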
12-LOX inh: Primary qHTS assay for inhibitors of human arachidonate 12S-lipoxygenase (ALOX12): Round 2; Potency, µM (top dose mostly 108 µM), usual class: inhibitors; Polyunsaturated fatty acid lipoxygenase ALOX12 (Homo sapiens), P18054; actives 1.1% (n = 580,000); purified 12hLO, xylenol orange hydroperoxide absorbance; AID 1671190, 2021
Target sequence (P18054 whole entry, looked up): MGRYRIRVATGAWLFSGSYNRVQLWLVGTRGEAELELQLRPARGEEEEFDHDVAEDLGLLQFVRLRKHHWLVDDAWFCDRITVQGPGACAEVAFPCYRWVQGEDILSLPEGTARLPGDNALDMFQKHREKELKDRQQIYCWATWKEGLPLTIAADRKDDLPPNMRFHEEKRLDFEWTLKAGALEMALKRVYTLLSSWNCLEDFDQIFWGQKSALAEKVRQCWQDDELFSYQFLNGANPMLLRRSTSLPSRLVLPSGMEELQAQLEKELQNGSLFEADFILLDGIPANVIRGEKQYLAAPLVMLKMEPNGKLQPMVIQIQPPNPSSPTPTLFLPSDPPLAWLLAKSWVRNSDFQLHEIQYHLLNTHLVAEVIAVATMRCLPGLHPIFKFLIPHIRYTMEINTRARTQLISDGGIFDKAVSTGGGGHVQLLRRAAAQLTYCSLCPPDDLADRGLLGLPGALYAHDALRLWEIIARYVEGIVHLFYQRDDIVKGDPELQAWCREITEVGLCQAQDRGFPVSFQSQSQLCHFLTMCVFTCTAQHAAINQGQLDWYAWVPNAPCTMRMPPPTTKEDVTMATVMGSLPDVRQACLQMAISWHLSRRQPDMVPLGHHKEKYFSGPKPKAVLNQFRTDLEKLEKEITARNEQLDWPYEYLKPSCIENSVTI
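Purified human 12hLO at 150 nM in 25 mM Hepes, 0.01% Triton X-100, pH 7.0, preincubated 15 min at room temperature with compound. Reaction started with 40 uM arachidonic acid, 30 min at room temperature. Hydroperoxide measured by Fe-xylenol orange, 573/405 nm absorbance ratio.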
VP16 counter: VP16 counterscreen qHTS for inhibitors of ROR gamma transcriptional activity | Drosophila S2 Gal4-VP16 UAS-luciferase, luminescence, 20 h | Potency, µM (highest dose often 53.6 µM), most hits filed as inhibitors | actives 3.5% (n = 310,000);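 further: Gal4-VP16 expression switched on by copper sulfate through the metallothionein promoter; nearly all actives have a fitted effect of over 50% in size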
DT40 TDP1 no CPT: qHTS for Inhibitors of human tyrosyl-DNA phosphodiesterase 1 (TDP1): qHTS in cells in absence of CPT. actives 15% (n = 420,000). DT40 Tdp1-/- hTDP1 cells, no CPT, ATP luminescence, 48 h. AID 686978, 2013. Potency, µM (series often up to 46.2 µM), hits mostly inhibitors; further: nearly all actives have a fitted effect of over 55% in size
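Growth of hTDP1-complemented DT40 Tdp1-knockout cells is measured by ATP luminescence after at least 48 hr compound exposure at 37 °C, with DMSO substituting for the 20 nM CPT used in the parallel screen.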
RORgamma inh: qHTS for inhibitors of ROR gamma transcriptional activity | Drosophila S2 Gal4-RORgamma UAS-luciferase reporter, 20 h | actives 5.4% (n = 310,000) | Potency, µM (series often up to 53.6 µM), most hits filed as inhibitors; further: nearly all actives have a fitted effect of over 60% in size
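Drosophila S2 cells stably expressing Gal4-DBD/mouse RORγ fusion under metallothionein promoter plus UAS-luciferase; compound 1 h, then 700 uM CuSO4 induction for 20 h at ambient temperature; inhibition read as reduced luminescence.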
DT40 TDP1 CPT: qHTS for Inhibitors of human tyrosyl-DNA phosphodiesterase 1 (TDP1): qHTS in cells in presence of CPT; actives 12% (n = 420,000); Potency, µM (top dose mostly 46.2 µM), most hits filed as inhibitors; chicken DT40 Tdp1-/-;hTDP1 cells + 20 nM CPT, ATP luminescence, 48 h; further: nearly all actives have a fitted effect of over 55% in size
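Chicken DT40 Tdp1-/- cells complemented with human TDP1, 400 cells/well, exposed to compounds plus 20 nM camptothecin for at least 48 h at 37 C; viability read as ATP content by CellTiter-Glo luminescence.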
Large screens that a line does not name were inactive; ! = a repeat was not active. Only some compounds are listed: those with a hit (about 15% of all), similar ones and a draw of the others. The call rests on the fitted dose curve; in most records, active means well fitted curve in the direction sought with a large enough effect; inconclusive means small, poorly fitted or top-dose-only effect, or another doubt; inactive means no such curve, though single readings can be large; an effect the other way counts as inactive or inconclusive.

Cc1ccc(-c2csc(NC(=O)C[n+]3cc(-c4ccccc4)n4c3CCC4)n2)cc1	DT40 TDP1 no CPT 18.4µM, DT40 TDP1 CPT 20.6µM
N#Cc1cccc(CN[C@H]2[C@H](O)[C@H](O)C[C@@H]2c2cccnc2)c1	none (no result: ELG1 repair inh, VP16 counter, DT40 TDP1 no CPT, RORgamma inh, DT40 TDP1 CPT)
COc1cccc(CNC(=O)N2c3ccccc3CC2c2noc(C3CCOCC3)n2)c1 (configuration not stated)	none (no result: ELG1 repair inh, VP16 counter, DT40 TDP1 no CPT, RORgamma inh, DT40 TDP1 CPT)
CCOC(=O)N1CCN(C(=O)Cn2nc(C)n3nc(-c4ccc(CC)cc4)cc3c2=O)CC1	DT40 TDP1 no CPT 21µM, DT40 TDP1 CPT 16µM
CC(C)C[C@H]1CN(CCCC[C@H]2CNC(=O)C(=O)N2CCC2CCCCC2)C(=O)C(=O)N1CC1CCCCC1	12-LOX inh inconclusive, DT40 TDP1 no CPT 18µM, DT40 TDP1 CPT 16µM (no result: ELG1 repair inh, VP16 counter, RORgamma inh)
COc1ccc(Cl)cc1N1CC(O)=C(c2nc3ccc(C)cc3[nH]2)C1=N	none (no result: ELG1 repair inh, VP16 counter, DT40 TDP1 no CPT, RORgamma inh, DT40 TDP1 CPT)
CCOc1ccccc1CN1CCN(c2cc(C)nc(N)n2)CC1CCO (configuration not stated)	none (no result: ELG1 repair inh, VP16 counter, DT40 TDP1 no CPT, RORgamma inh, DT40 TDP1 CPT)
COc1ccc(OC)c(CN2CCCC(C(=O)c3ccccc3SC)C2)c1 (configuration not stated)	ELG1 repair inh inconclusive, DT40 TDP1 no CPT 9.2µM, DT40 TDP1 CPT 13µM
O=C(CNC(=O)c1ccc(Br)o1)NCC1COc2ccccc2O1 (configuration not stated)	none (no result: VP16 counter, RORgamma inh)
COc1cc(/C=C(/C#N)C(=O)Nc2ccc(C)cc2)ccc1Oc1nc(Cl)ncc1F	VP16 counter inconclusive, DT40 TDP1 no CPT 16.4µM, DT40 TDP1 CPT 23.1µM
COCCNC(=O)CS(=O)(=O)Cc1nc(-c2cccc(OC)c2)oc1C	none (no result: ELG1 repair inh, VP16 counter, DT40 TDP1 no CPT, RORgamma inh, DT40 TDP1 CPT)
COc1cccc(/C=C(\C#N)C(=O)Nc2ccccc2C(F)(F)F)c1OCc1ccc(F)cc1	none (no result: ELG1 repair inh, VP16 counter, DT40 TDP1 no CPT, RORgamma inh, DT40 TDP1 CPT)
O=C(NC(Cc1ccccc1)c1ccccc1)C1CCCO1 (configuration not stated)	none (no result: ELG1 repair inh, VP16 counter, DT40 TDP1 no CPT, RORgamma inh, DT40 TDP1 CPT)
COc1c(C)cc(C(O)c2ncc(-c3cccc4ccccc34)[nH]2)cc1C (configuration not stated)	DT40 TDP1 no CPT 18.4µM, DT40 TDP1 CPT 20.6µM (no result: ELG1 repair inh, VP16 counter, RORgamma inh)
CCNC(=O)c1ccccc1-c1nc(-c2ccccc2Cl)no1	DT40 TDP1 no CPT 18µM, DT40 TDP1 CPT inconclusive
COc1cc2nc(N(CCN(C)C)C(=O)c3ccc(S(=O)(=O)N(C)CC4CCCO4)cc3)sc2cc1OC (configuration not stated)	none
Cc1ccccc1Sc1ncnc2onc(C)c12	VP16 counter inconclusive, DT40 TDP1 no CPT 23µM, RORgamma inh 7.1µM, DT40 TDP1 CPT 23µM
COc1ccc(OC)c(S(=O)(=O)N2CCC(C(=O)Nc3ccccc3)CC2)c1	none
O=C(NC1CC1)[C@@H]1C[C@H](Oc2ccccc2)CN1C(=O)c1ccc2ncccc2c1	none (no result: ELG1 repair inh, VP16 counter, DT40 TDP1 no CPT, RORgamma inh, DT40 TDP1 CPT)
O=C(CCN1CCN(c2cnccn2)CC1)Nc1cc(Cl)ccc1Cl	none (no result: ELG1 repair inh, VP16 counter, DT40 TDP1 no CPT, RORgamma inh, DT40 TDP1 CPT)
Cc1ccc2c(=O)n3c(nc2c1)C(Cc1ccc(O)cc1)NC(=O)c1cc2ccccc2cc1-3 (configuration not stated)	DT40 TDP1 no CPT 18µM, DT40 TDP1 CPT inconclusive (no result: ELG1 repair inh, VP16 counter, RORgamma inh)
O=C(Cc1cccc2ccccc12)N/N=C1\CCCc2ccccc21	ELG1 repair inh inconclusive, DT40 TDP1 no CPT 16µM, DT40 TDP1 CPT inconclusive
CCOc1cc(NC(=S)NCC2CCCO2)c(OCC)cc1NC(=O)c1ccccc1F (configuration not stated)	ELG1 repair inh 23µM, 12-LOX inh 40µM, VP16 counter 7.9µM, DT40 TDP1 no CPT 23µM, RORgamma inh 3.2µM, DT40 TDP1 CPT inconclusive
Cc1cc(Br)cc2c1N(Cc1ccccc1OC(C)C)C(=O)C2=O	12-LOX inh 4.47µM!, DT40 TDP1 no CPT 4.11µM, DT40 TDP1 CPT 20.6µM (no result: ELG1 repair inh, VP16 counter, RORgamma inh)
COc1cc(C(=O)NC2CCCC2)c(Br)c(OC)c1OC	none
CCOc1ccccc1CNC(=O)c1oc2ccc3c(c2c1C)C(=O)CC(C)(C)O3	DT40 TDP1 no CPT 13µM, DT40 TDP1 CPT inconclusive (no result: ELG1 repair inh, VP16 counter, RORgamma inh)
